The nature of assay [1]: qHTS assay for small molecules that induce genotoxicity in human embryonic kidney cells expressing luciferase-tagged ATAD5 (AID 651632). Further: nearly all actives have a fitted effect of over 15% in size. An outline of the steps:
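HEK293T cells carrying luciferase-tagged ATAD5 were given compound or DMSO vehicle and incubated 16 hr at 37C, 5% CO2. Luciferase activity was read after 30 min at room temperature with Amplite; a rise signals genotoxic stress.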

Assay [2] can be described thus: qHTS assay for small molecule agonists of the p53 signaling pathway - cell viability (AID 651633; calls by dose curve; further: nearly all actives have a fitted effect of over 30% in size; further: potency means the concentration at half of the fitted maximal effect). An outline of the steps:
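Viability counter-read: CellTiter-Glo luminescence (30 min, room temperature) in the same p53RE-bla plates. These plates had been exposed to compounds for 16 h at 37 C.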

Assay [3] is described as follows: qHTS assay for small molecules that induce genotoxicity in human embryonic kidney cells expressing luciferase-tagged ATAD5 - cell viability (AID 651634; calls by dose curve; further: nearly all actives have a fitted effect of over 25% in size; further: potency means the concentration at half of the fitted maximal effect). A digest of the protocol: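 HEK293T cells carrying luciferase-tagged ATAD5, 2,000 cells/well, exposed to compound for 15.5 hr at 37C. Viability read as live-cell protease activity by CellTiter-Fluor fluorescence after 30 min at 37C.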

Assay [4] is described as follows: qHTS assay for small molecule disruptors of the mitochondrial membrane potential - cell viability (AID 720634; calls by dose curve;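 further: human HepG2 liver cancer cells; series mostly up to about 83 µM; nearly all actives have a fitted effect of over 20% in size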). A digest of the protocol: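 HepG2 cells, 2,000 per well, attached overnight, then treated 1 hr at 37 C, 5% CO2. Viability read as ATP by CellTiter-Glo luminescence after 30 min at room temperature. Read in the same wells as the m-MPI membrane-potential dye assay.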

Assay [5] can be described thus: qHTS assay for small molecule disruptors of the mitochondrial membrane potential (AID 720635). Further: potency means the concentration at half of the fitted maximal effect. An outline of the steps: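 Mitochondrial membrane potential tracked with Mito-MPS dye, red aggregates (ex 540/em 590 nm) against green monomers (ex 490/em 535 nm). Compound treatment 1 hr at 37C, dye 30 min in HepG2.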
Assay [6] can be described thus: qHTS assay to test for compound auto fluorescence at 590 nm (red) in HepG2 cells (AID 720674). A digest of the protocol:
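Red autofluorescence (Ex/Em 540/590 nm, Rose Bengal sodium equivalents) was measured in HepG2 cells, 2,000 per well in MEM plus 10% FBS, plated overnight at 37 C. Readings were taken 1 hr after adding 23 nL compound or DMSO, at 37 C and 5% CO2.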

A short description of assay [7]: qHTS assay to test for compound auto fluorescence at 535 nm (green) in HepG2 cells (AID 720675).
A short description of assay [8]: qHTS assay to test for compound auto fluorescence at 460 nm (blue) in HEK293 cells (AID 720678). A digest of the protocol: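 Measured: blue fluorescence (Ex 405/Em 460 nm) of compound-treated HEK293 cells, incubated overnight at 37C with 5% CO2 and scaled to triamterene equivalents.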
Assay [9] is described as follows: qHTS assay to test for compound auto fluorescence at 590 nm (red) in HEK293 cells (AID 720679). A digest of the protocol:
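Using HEK293 cells at 2,000 per well, the screen added 23 nL of each compound after cell attachment and incubated overnight (37C, 5% CO2). The plate reader then captured red-label fluorescence, Ex/Em 540/590nm.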

Values joined by “and” are separate entries in the source; they are usually repeats but may differ in a detail not shown here. Identical values can stand only once. Records with an inconclusive call do not appear. The source holds several records for some structures; these can differ, active in one and inactive in another. Active and inactive are the calls of the source. Unless noted, the call rests on the fitted dose curve; in most records, active means well fitted curve in the direction sought with a large enough effect in the repeat runs; inconclusive means weak or mixed curves; inactive means no such curve, though single readings can be large; an effect the other way counts as inactive or inconclusive.

Turning to `CCCCC(=O)O`, the Potency result in [1], in [2], in assay [3], in assay [4], in assay [5] and in assay [8] was “inactive” throughout. For the same molecule, the outcome in [6], in assay [7] and in assay [9] was inactive.
For `CCCCCCCCC(=O)O`, the Potency result in assay [1], in assay [2], in assay [3], in assay [4], in [5] and in assay [8] was “inactive” in each case. Besides, the result in assay [6], in assay [7] and in [9] was inactive.
In the case of `C=C1C[C@]23C[C@@]1(O)CC[C@H]2[C@@]12C=C[C@H](O)[C@@](C)(C(=O)O1)[C@H]2[C@@H]3C(=O)O`, the Potency result in assay [1], in [2], in [3], in assay [4], in assay [5] and in assay [8] was “inactive” each time. Moreover, the call in assay [6], in assay [7] and in assay [9] was inactive.
For `O=c1c(O)c(-c2ccc(O)c(O)c2)oc2cc(O)cc(O)c12`, the Potency entry in assay [1], in assay [2], in assay [4] and in assay [8] was “inactive” in each case. Moreover, the Potency in assay [3] was 54.5 µM (active). Further, the call in [6], in assay [7] and in assay [9] was inactive.
Regarding `CC(=O)OCc1ccc2c(c1)OCO2`, the Potency result in assay [1], in assay [2], in assay [3], in [4], in [5] and in assay [8] was “inactive” each time. Also, the molecule was classed as inactive in [6], in assay [7] and in [9].
Consider `NC(=O)NC(N)=O`, for which the Potency entry in assay [1], in assay [2], in assay [3], in assay [4], in assay [5] and in assay [8] was “inactive” throughout. Further, the outcome in assay [6], in [7] and in assay [9] was inactive.
Consider `CC1(C)C(=O)N(Cl)C(=O)N1Cl`, for which the Potency entry in assay [1], in [2], in assay [3], in [4], in [5] and in assay [8] was “inactive” each time. The result in assay [6], in [7] and in [9] was inactive.
In the case of `CCCOC(=O)NCCCN(C)C`, the Potency result in [1], in [2], in assay [3], in [4], in [5] and in assay [8] was “inactive” throughout. In addition, the call in assay [6], in [7] and in assay [9] was inactive.
Turning to `CN1Cc2c(N)cccc2C(c2ccccc2)C1` (centres undefined), the Potency result in assay [1], in assay [3], in assay [4], in assay [5] and in assay [8] was “inactive” in each case. Besides, the outcome in assay [6], in assay [7] and in [9] was inactive.
Take `Oc1ccc(Cc2ccccc2O)cc1`: the Potency result in assay [1], in assay [2], in assay [3], in assay [4] and in assay [8] was “inactive” each time. Moreover, the Potency in assay [5] is 11 µM (active) and 27.3 µM (active). Further, the molecule was classed as inactive in [6], in assay [7] and in assay [9].
Take `COc1ccc2cc3[n+](cc2c1OC)CCc1cc2c(cc1-3)OCO2`: the Potency entry in [1], in assay [4] and in [8] was “inactive” in each case. The Potency result in [2] was “inactive and 30.9 µM (active)”; in assay [5], 1.68 µM (active) and 870 nM (active). Moreover, the call in assay [6], in [7] and in [9] was inactive.
`CC(CN1c2ccccc2Sc2ccccc21)N(C)C` (centres undefined): the Potency entry in [1], in [2], in assay [3], in assay [4] and in assay [8] was “inactive” in each case. Also, the result in assay [6], in assay [7] and in assay [9] was inactive.
With `CC(=O)OC[C@H]1O[C@@](COC(C)=O)(O[C@H]2O[C@H](COC(C)=O)[C@@H](OC(C)=O)[C@H](OC(C)=O)[C@H]2OC(C)=O)[C@@H](OC(C)=O)[C@@H]1OC(C)=O`, the Potency entry in [1], in assay [2], in assay [3], in assay [4], in assay [5] and in assay [8] was “inactive” throughout. Besides, the molecule was classed as inactive in [6], in [7] and in assay [9].
In the case of `CN=C(NC#N)NCCSCc1nc[nH]c1C`, the Potency entry in assay [1], in assay [3], in assay [4], in [5] and in assay [8] was “inactive” throughout. Moreover, the call in [6], in [7] and in assay [9] was inactive.
Consider `O=Cc1ccc(CO)o1`, for which the Potency entry in assay [1], in assay [2], in assay [3], in [4], in assay [5] and in [8] was “inactive” in each case. Also, the call in [6], in assay [7] and in assay [9] was inactive.
As for `O=C(NCC1CCCCN1)c1cc(OCC(F)(F)F)ccc1OCC(F)(F)F` (centres undefined), the Potency result in assay [2], in assay [4], in assay [5] and in assay [8] was “inactive” throughout. For the same molecule, the molecule was called inactive in assay [6], in assay [7] and in assay [9].
In the case of `Nc1cccc(N)n1`, the Potency result in assay [1], in assay [3], in assay [4] and in assay [8] was “inactive” each time. In addition, in assay [5], the Potency is 14.8 µM (active) and 48.6 µM (active). Besides, the molecule was called inactive in assay [6], in [7] and in assay [9].
With `Cc1cccc(C)c1[N+](=O)[O-]`, the Potency result in assay [2], in [3], in [4], in assay [5] and in [8] was “inactive” in each case. For the same molecule, the outcome in assay [6], in assay [7] and in assay [9] was inactive.
Regarding `CCCOCC(C)O` (centres undefined), the Potency entry in assay [1], in [2], in [3], in assay [4] and in assay [8] was “inactive” throughout. In addition, the Potency in assay [5] is 54.5 µM (active) and inactive. The molecule was called inactive in assay [6], in assay [7] and in assay [9].
Take `CS(=O)(=O)c1ccc(Cl)cc1`: the Potency result in [2], in assay [3], in [4], in assay [5] and in [8] was “inactive” in each case. Further, the outcome in [6], in [7] and in [9] was inactive.
On to `Clc1cccc(Cl)c1NC1=NCCN1`, for which the Potency entry in [2], in assay [3], in [4], in assay [5] and in assay [8] was “inactive” in each case. The outcome in assay [6], in assay [7] and in assay [9] was inactive.
With `Cc1ccccc1C=O`, the Potency result in assay [1], in assay [2], in assay [3], in [4], in assay [5] and in assay [8] was “inactive” each time. Also, the result in [6], in assay [7] and in assay [9] was inactive.
With `N#CCC(=O)O`, the Potency entry in assay [1], in assay [2], in [3] and in assay [8] was “inactive” in each case. Further, the molecule was called inactive in assay [6], in assay [7] and in assay [9].
`CCCCC(CC)COC(=O)c1ccc(C(=O)OCC(CC)CCCC)cc1` (centres undefined): the Potency result in assay [1], in assay [2], in assay [3], in assay [4], in assay [5] and in [8] was “inactive” in each case. The outcome in assay [6], in assay [7] and in assay [9] was inactive.
Regarding `CCN(CC)CCNC(=O)c1ccc(N)cc1`, the Potency result in assay [1], in assay [2], in assay [3], in [4] and in assay [8] was “inactive” throughout. The Potency in assay [5] was 13.3 µM (active). In addition, the result in assay [6], in assay [7] and in assay [9] was inactive.
As for `CC(C)c1ccc(C(C)C)cc1`, the Potency result in assay [1], in [2], in assay [3], in [4], in assay [5] and in [8] was “inactive” each time. Moreover, the molecule was classed as inactive in [6], in assay [7] and in assay [9].
As to `CC[N+](CC)(CC(=O)Nc1c(C)cccc1C)Cc1ccccc1`, the Potency entry in assay [1], in assay [2], in [3], in [4] and in assay [8] was “inactive” throughout. The molecule was classed as inactive in assay [6], in assay [7] and in [9].
For `C=CC(=O)NCOCCCC`, the Potency result in assay [1], in [2], in assay [3], in [4], in [5] and in [8] was “inactive” each time. The result in assay [6], in assay [7] and in assay [9] was inactive.
In the case of `NC1CCCCC1N` (centres undefined), the Potency entry in assay [2], in [3] and in [8] was “inactive” throughout. The result in [6], in assay [7] and in assay [9] was inactive.

Source of the values: PubChem BioAssay (Tox21).
